Caspase-1 inhib: qHTS Assay for Allosteric/Competitive Inhibitors of Caspase-1; P29466; hit rate 0.03% among 75,000; Caspase-1 enzyme, Ac-WEHD-AFC fluorogenic rate; Potency, µM (titrated, usually from 57.5 µM), inactives show at the highest dose activity change, negative = inhibition, most hits filed as inhibitors; AID 900, 2007;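 also: plate controls were vehicle for no effect and no substrate for full effect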
Caspase-7 inhib: qHTS Assay for Allosteric/Competitive Inhibitors of Caspase-7. P55210. hit rate 0.02% among 75,000. AID 889, 2007. recombinant caspase-7, Ac-DEVD-AFC fluorescence rate. Potency, µM (titrated, usually from 57.5 µM), without a hit: at the top dose activity change, negative = inhibition, actives largely listed as inhibitors; active = well fitted inhibition curve with a large enough effect in the main read-out, with a control signal flat, not every such curve was filed as active; inconclusive = small, poorly fitted or top-dose-only effect, or a change in a side signal; also: % of control where 0% means no effect
TSHR ag: qHTS Assay for Agonists of the Thyroid Stimulating Hormone Receptor; hit rate 0.48% among 73,000; Potency, µM (titrated, usually from 57.1 µM), inactives show top-dose activation, actives largely listed as activators; HEK293-CNG-TSHR cells (CNG channel as cAMP sensor), membrane potential dye, cAMP; AID 926, 2007; active = well fitted activation curve with a large enough effect in the main read-out, with a control signal flat, not every such curve was filed as active; inconclusive = small, poorly fitted or top-dose-only effect, or a change in a side signal; inactive = no such curve, though single readings can be large or run the other way; % of control where 0% means no effect;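 also: the control signal comes from parental cells without the receptor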
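HEK 293 cells stably expressing TSHR and a cAMP-gated CNG channel; parental CNG-only cells as counterscreen. Cells preloaded 60 min with membrane potential dye plus 100 uM RO 20-1724, then compound 30 min; fluorescence read at 590 nm.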
ERK AVP inh: qHTS Assay for Inhibitors of the ERK Signaling Pathway using a Homogeneous Screening Assay; Potency, µM (series often up to 57.5 µM), for inactives: at the top dose activity, negative = inhibition, actives largely listed as inhibitors; HEK293-V1b, vasopressin-stimulated pERK AlphaScreen; hit rate 0.99% among 72,000; also: % is scaled to controls: 0 for no effect and ±100 for the full control effect; nearly all actives have a fitted effect of over 55% in size
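Phosphorylated ERK1/2 detected via AlphaScreen bead proximity in lysates of V1b-expressing HEK293 cells given 25 nM vasopressin for 5 min after 30 min compound exposure (37 °C). AC50 from Hill equation; basal DMSO 0%, vasopressin 100%.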
HEK293 cAMP ctrl: qHTS Assay for Agonists of the Thyroid Stimulating Hormone Receptor: Activators of Intracellular cAMP Concentrations in Parental HEK 293; parental HEK293 CNG cAMP sensor, membrane potential fluorescence; Potency, µM (top dose mostly 57.1 µM), for inactives: at the highest dose activation, actives largely listed as activators; hit rate 2.5% among 73,000; AID 938, 2007; also: % of control where 0% means no effect; nearly all actives have a fitted effect of over 55% in size
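Parental HEK 293 cells stably expressing a cAMP-gated CNG channel were loaded with membrane potential dye containing 100 uM RO 20-1724 for 60 min. Compound added for 30 min; depolarization read as fluorescence intensity at 590 nm.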
ALOX15 inhib: qHTS Assay for Inhibitors of 15-hLO (15-human lipoxygenase) | Polyunsaturated fatty acid lipoxygenase ALOX15 (Homo sapiens), P16050 | purified 15hLO-1, xylenol orange hydroperoxide absorbance | Potency, µM (doses to about 57.1 µM), inactives show top-dose activity change, negative = inhibition, actives largely listed as inhibitors | hit rate 1.4% among 74,000; also: % is scaled to controls: 0 for no effect and ±100 for the full control effect; nearly all actives have a fitted effect of over 55% in size
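Purified human 15hLO-1 (40 nM) in 25 mM Hepes pH 7.5, 0.01% Triton X-100, preincubated 15 min RT with compound, then 50 uM arachidonic acid for 6 min. Hydroperoxide read by ferrous/xylenol orange, 30 min; 573/405 nm absorbance ratio gave progress.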
An asterisk follows results filed as active; ? = inconclusive; . = not tested or not shown; [ ] = remark or other dose. Only some compounds are listed: those with a hit (about 4.8% of all), similar ones and a draw of the others. Unless noted, calls follow the shape of the dose curve; as a rule, active = well fitted curve in the direction sought with a large enough effect; inconclusive = small, poorly fitted or top-dose-only effect, or another doubt; inactive = no such curve, though single readings can be large; an effect the other way counts as inactive or inconclusive. Potency is read from the fitted curve at half-maximal effect.

SMILES | Caspase-1 inhib | Caspase-7 inhib | TSHR ag | ERK AVP inh | HEK293 cAMP ctrl | ALOX15 inhib
CCOC(=O)c1nn(-c2ccc(OC)cc2)c(=O)c2c(NC(=O)c3ccco3)scc12 | 0.5% | 1.3% | 6.7% | 21.9% | 11.5% | -2.7%
COc1ccc(-c2nc3cnc(Oc4ccccc4)nc3n(CCC#N)c2=O)cc1 | . | ? | 1.4% | -0.8% | 13.0% | -6.0%
NS(=O)(=O)c1ccc(NC(=O)c2ccccc2C(=O)N2CCCCC2)cc1 | -1.6% | 1.1% | -1.9% | -15.5% | 7.4% | -1.5%
O=C(O)[C@H]1[C@H]2C[C@H]3c4[nH]c5ccccc5c4CCN3C[C@@H]2CC[C@@H]1O | ? | ? | . | 6.5% | . | -17.0%[25.6 µM]
Cc1cccc(OCc2nnc(SCC(=O)c3ccccc3)o2)c1 | -3.2% | 0.4% | ? | -6.9% | 3.98µM* | -8.3%
CCc1c(C)nc2cc(-c3cc(OC)cc(OC)c3)nn2c1N1CCCC1 | -2.5% | -7.3% | ? | 5.1% | 20µM* | -16.2%
CC1(C(=O)NCc2ccccn2)C=CCN1C(=O)c1ccccc1 (stereo not given) | -0.6% | 0.2% | 2.6% | -0.4% | 21.5% | 5.4%
O=C(Cn1c(C(=O)NCc2ccco2)cc2sccc21)c1ccccc1 | -3.2% | -0.1% | . | -15.8% | 20.5% | -5.0%
CCOC(=O)CN1C(=O)C(CC)Oc2ccc(Cl)cc21 (stereo not given) | -1.9% | -0.4% | ? | 3.6% | ? | -3.5%
NC(N)=NCCCC(NC(=O)C(N)Cc1ccc(O)cc1)C(=O)O (stereo not given) | 1.6% | -0.1% | . | 0.2% | . | 4.5%
O=C(O)CCCC(=O)N(Cc1ccccc1)Cc1ccccc1 | 0.6% | 0.7% | 18.6%[11.4 µM] | -24.3% | 17.3%[11.4 µM] | 4.0%[11.4 µM]
COc1ccc(N(C(=O)Cn2nnc3ccccc32)C(C(=O)NCc2ccco2)c2ccc(C)o2)cc1 (stereo not given) | -4.2% | 0.3% | 25.1µM* | -21.2% | 26.7% | -9.2%
O=C(NCc1ccccc1)c1c(F)c(F)c(F)c(F)c1F | 0.3% | -0.1% | ? | -14.8% | ? | 2.1%
COc1cccc(Nc2ncc3nc(-c4ccccc4)c(=O)n(C[C@H]4CCCO4)c3n2)c1 | . | ? | ? | -2.2% | ? | -3.3%
CN(CCc1ccccn1)c1ccc2c(c1)Cc1ccccc1-2 | -0.4%[11.5 µM] | -3.2%[11.5 µM] | -0.7%[11.4 µM] | -4.7%[11.5 µM] | -0.9%[11.4 µM] | 9.1%[11.4 µM]
O=S1(=O)C=C(Sc2nc3cc(Cl)ccc3o2)c2ccccc21 | -2.4% | -1.7% | 2.0% | 10µM* | 7.5% | -10.8%
COc1ccc(OCC(=O)c2c(O)c3ccccc3oc2=O)cc1 | 0.8% | -0.4% | 29.4% | -3.0% | 24.3% | ?
COC(=O)[C@@H]1O[C@@H](SCCN)[C@@H](O)[C@H](O)[C@H]1O | 1.7%[11.5 µM] | -1.9%[11.5 µM] | 11.7%[11.4 µM] | 23.2%[11.5 µM] | -4.2%[11.4 µM] | 4.6%[11.4 µM]
CN(Cc1ccccc1)C(=O)CSc1nc2ccccc2c(=O)n1Cc1ccco1 | -0.8% | -3.7% | ? | -9.7% | 25.1µM* | 0.2%
CC(=O)N1CCN(c2ccc(Oc3nc(-c4ccccc4)nc4ccccc34)cc2)CC1 | -0.3% | 0.9% | 25.1µM* | 11.8% | -0.6% | 4.2%
Cc1ccc2oc(-c3cccc(NC(=O)C4CCCO4)c3)nc2c1 (stereo not given) | -0.5% | 2.8% | 4.0% | -21.6% | 22.9% | 2.4%
O=C(O)c1ccc(S(=O)(=O)c2ccc3c(c2)C(=O)N(Cc2ccco2)C3=O)cc1 | 1.2% | -3.6% | 31.6µM* | -21.9% | 16.8% | -1.6%
CC1(C)CC(=O)c2cnc(N3CCN(c4ccccc4)CC3)nc2C1 | 1.9% | -0.6% | 4.5% | 6.7% | 18.3% | 5.2%
Cn1c(C(O)c2ccccc2)nc(Cl)c1Cl (stereo not given) | 0.8% | 0.8% | -3.5% | -17.4% | 5.9% | 6.2%
COC(=O)[C@@]1(Cc2ccc(OC)cc2)[C@H]2c3cc(C(=O)N4CCCC4)n(Cc4cc(F)cc5c4OCOC5)c3C[C@H]2CN1C(=O)c1ccccc1 | -1.6% | -3.9% | ? | -3.7% | 3.98µM* | .
SMILES | Caspase-1 inhib | Caspase-7 inhib | TSHR ag | ERK AVP inh | HEK293 cAMP ctrl | ALOX15 inhib
CSc1nnc2c(n1)OC=Nc1ccccc1-2 | 0.3% | -1.1% | -7.1% | -19.7% | -11.5% | -1.1%
CC1CCCC(C)N1C(=O)CSc1nnc(C2CCCCC2)o1 (stereo not given) | -9.3% | -17.1% | 8.3% | -1.6% | 17.9% | 4.0%
O=S(=O)(c1ccccc1)N1CCC2(CCCN(c3ccccc3)C2)CC1 | -7.3% | -2.6% | ? | 16.2% | 25.1µM* | 0.5%
N#Cc1c(N)oc(-c2ccccc2)c1-c1ccccc1 | 1.1% | 0.8%[0.00368 µM] | -3.4% | -18.0% | -5.1% | ?
c1csc(CNc2nc(-c3ccoc3)nc3ccccc23)c1 | -5.5% | -6.3% | 29.6% | -21.3% | 10.0% | ?
N#Cc1nc(Cc2ccccc2)oc1N1CCN(c2ccccc2)CC1 | -2.9% | -3.0% | ? | 25.1µM* | ? | -8.5%
C[C@]12C=CC(=O)C=C1CC[C@@H]1[C@H]3C[C@@H](O)[C@](O)(C(=O)CO)[C@@]3(C)C[C@H](O)[C@]12F | 1.9%[25.7 µM] | 1.0%[25.7 µM] | -10.3%[25.6 µM] | 10.0%[25.7 µM] | -2.1%[25.6 µM] | 14.1%[25.6 µM]
Cc1ccccc1OCC(O)Cn1c(=N)n(CCN2CCOCC2)c2ccccc21 (stereo not given) | -1.6% | -0.6% | ? | -10.8% | 10µM* | 7.9%
COc1ccc2nc(SCC(=O)N3CCCCCC3)c(C#N)cc2c1 | . | ? | . | 9.7% | 23.9% | -15.6%
CC(C)C(N)C(=O)NC(Cc1c[nH]c2ccccc12)C(=O)O (stereo not given) | -1.1% | -0.6% | . | -14.3% | . | 5.4%
Cc1ccc(C(=O)N2CCN(c3cccc(Cl)c3)CC2)cc1C | -2.8% | -6.9% | . | 17.1% | 26.5% | -13.2%
CCOC(=O)N1CCN(c2nc(C)c3c(n2)CC(C)CC3=O)CC1 (stereo not given) | -1.7% | -0.4% | . | -5.4% | 4.4% | 5.0%
CC1CCc2sc3c(c2C1)c1ncnn1c(=O)n3CC(=O)c1ccc(Br)cc1 (stereo not given) | -0.6% | -1.7% | ? | -0.1% | 15.8µM* | 0.7%
CC(=O)Oc1cc(-c2coc3cc(OC(C)=O)c(OC(C)=O)c(OC(C)=O)c3c2=O)cc(OC(C)=O)c1OC(C)=O | 2.0% | -7.0% | . | -2.1% | . | 15.8µM*
O=c1c(CCc2ccccc2)nc2cnc(N3CCOCC3)nc2n1C[C@H]1CCCO1 | -12.9% | -21.9% | 7.9% | -11.3% | 9.0% | -9.9%

Assay outcomes from PubChem.
